This is an account of results in PubChem BioAssay (NCATS).

The target in test [1] is Lysosomal acid glucosylceramidase (Homo sapiens) (UniProt P04062). The test can be described thus: Glucocerebrosidase-p2 (AID 348; in the data active means potency below about 10 µM; further: potency means the concentration at half of the fitted maximal effect). The following applies: purified GBA, blue fluorogenic substrate, 40 min. In outline: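 Normal human glucocerebrosidase (0.2 nM) with blue fluorogenic substrate (80 uM final) in citrate/phosphate pH 5.9 with 10mM sodium taurocholate, 0.01% tween-20; 40 min RT, NaOH/glycine stop; fluorescence Ex 365/Em 440; AC50 from a titration from 0.6 nM upwards.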

A short description of test [2]: AP1 Signaling Pathway (AID 357).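 Further: ME-180 reporter cells stimulated with EGF at its EC50 level; on the % scale 0 is the no-effect control and ±100 the full control effect.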 The following applies: ME-180 AP-1-bla reporter, EGF-induced, beta-lactamase ratio, 5 h; at 7.69 µM (top of the series) unless noted. The method in brief:
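Read-out was the 460nm/530nm emission ratio (excitation 405nm) after CCF4 loading for 2.5 hours at room temperature. Cells carried an AP-1-driven beta-lactamase reporter, were stimulated with EC50 EGF plus compound for 5 hours, and AC50 values came from titrations.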

Test [3] addresses Cytochrome P450 1A2 (Homo sapiens) (UniProt P05177). The test can be described thus: p450-cyp1a2 (AID 410; calls by dose curve; further: potency means the concentration at half of the fitted maximal effect;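 on activity change, negative = inhibition: -100% = full effect of reference inhibitor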). Conditions: recombinant CYP1A2, luciferin-ME demethylation, luminescence; series mostly up to 11.4 µM. In outline: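 O-Demethylation of luciferin 6' methyl ether by human CYP1A2 is monitored as luciferase luminescence. Substrate sits at Km (100uM); enzyme is 20nM. Values are scaled to 57 uM furafylline as maximal inhibition.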

A short description of test [4]: NFAT Signaling Pathway (AID 444).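 Further: carbachol stimulus at about its EC50 of 1 µM final; on the % scale 0 is the no-effect control and ±100 the full control effect.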 Conditions: Jurkat NFAT-bla M1, carbachol, beta-lactamase ratio, 5 h; at 7.69 µM (top of the series) unless noted. The method in brief:
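Jurkat cells carrying an NFAT-driven β-lactamase reporter and co-transfected muscarinic M1 receptor were treated with compound plus carbachol (1 uM final, an EC50 level) for 5 h at 37 °C. CCF4 loading followed for 1 h at RT; 460/530 nm ratio gave %activity.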

Test [5] is described as follows: Stat Signaling Pathway (AID 446).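 Further: ME-180 cervical cancer cells given 40 pM IL-6 alongside compound; SIE-controlled beta-lactamase reporter measured as 460/530 nm FRET emission ratio; on the % scale 0 is the no-effect control and ±100 the full control effect.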 Conditions: ME-180 SIE beta-lactamase reporter, IL-6 stimulated, 5 h; at 7.69 µM (top of the series) unless noted. The method in brief:
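FRET read-out (405 nm excitation, 460/530 nm emission) of a beta-lactamase reporter under a STAT-inducible element in ME-180 cervical carcinoma cells. Cells with compound receive 40 pM IL-6 for 5 h. Values are normalised to AC90 stimulation and AC90 JAK-inhibitor controls.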

Test [6] has as its target Glucocorticoid receptor (Homo sapiens) (UniProt P04150). The test can be described thus: GR-GFP Redistribution (AID 450;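 active means compounds whose dose series gives a full or clear partial fitted curve of increased nuclear translocation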; further: potency means the concentration at half of the fitted maximal effect). Conditions: U2OS GR-GFP nuclear translocation, laser cytometry, 2 h.
Test [7] has the same target. Briefly: GR-EFC Redistribution (AID 451; calls by dose curve; further: potency means the concentration at half of the fitted maximal effect). Conditions: CHO-K1 GR-EFC translocation, beta-gal luminescence, 2 h. In outline:
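CHO-K1 cells stably expressing nuclear-localized β-gal enzyme acceptor and GR fused C-terminally to the enzyme donor fragment; ligand-driven nuclear translocation restores β-gal by complementation. Compounds titrated up to 46 uM final, 2 h at 37 °C; luminescence read.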

Test [8] has as its target Mitogen-activated protein kinase 10 (Mus musculus) (UniProt Q61831). The test can be described thus: JNK3 AlphaScreen Assay (AID 530).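 Further: kinase came from lysate of stimulated human HepG2 cells; signal reports phosphorylation of biotinylated GST-cJun 1-79 at Ser73 with 10 µM ATP; on the % scale 0 is the no-effect control and ±100 the full control effect.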 Conditions: JNK3 lysate, c-Jun phosphorylation; series mostly up to 11.4 µM. The method in brief:
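Phosphorylation of biotinylated GST-cJun(1-79) at Ser73 is measured by AlphaScreen proximity luminescence. Enzyme is JNK3 in HepG2 lysates activated with interleukin-1beta and tumor necrosis factor alpha; ATP is 10 uM final.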
A general note: Bead proximity is the source of the signal in Alpha formats.

Test [9] in a line: qHTS Assay for Identification of Small Molecule Agonists for Hypoxia Response Element Signaling Pathway (AID 914; active means well fitted activation curve with a large enough effect in the signal ratio, with a control signal flat, not every such curve was filed as active; the % refers to the signal ratio; further: % of control where 0% means no effect). Conditions: ME-180 (cervical carcinoma) HRE-bla reporter, beta-lactamase ratio, CoCl2, 17 h; activation: hits give high values. The method in brief:
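Read-out: CCF4 FRET ratio of 460nm to 530nm emission (excitation 405nm) after 2.5 hours at room temperature, taken from HRE-bla ME-180 cells that had been exposed to compound and EC50 CoCl2 for 17 hours.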
Background: In qHTS, concentration-response curves come from the screen itself.

For test [10], the target named is 3',5'-cyclic-AMP phosphodiesterase 4B (Homo sapiens) (UniProt Q07343). The test can be described thus: qHTS Assay for Inhibitors of PDE-IV (AID 607; active means well fitted activation curve with a large enough effect in the main read-out, with a control signal flat, not every such curve was filed as active; further: % of control where 0% means no effect). Conditions: HEK293 ACTOne CNG channel cells, membrane potential fluorescence; series mostly up to 22.9 µM. The method in brief:
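Cell-based read-out of cAMP via a modified cyclic nucleotide-gated channel and membrane potential dye (535/590 nm) in HEK293 cells expressing PDE4 endogenously. Compounds tested up to 22.9 uM final; 100 uM RO 20-1724 reference.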

In test [11] the target is Cytochrome P450 3A4 (Homo sapiens) (UniProt P08684). The test can be described thus: qHTS Assay for Inhibitors and Substrates of Cytochrome P450 3A4 (AID 884; active means well fitted curve in the direction sought with a large enough effect; an effect the other way counts as inactive or inconclusive; further: potency means the concentration at half of the fitted maximal effect; nearly all actives have a fitted effect of over 50% in size). Conditions: recombinant CYP3A4, Luciferin-PPXE luminescence; series mostly up to 57.1 µM. The method in brief:
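Luminescent readout of luciferin produced by CYP3A4 (20 nM) dealkylation of Luciferin-PPXE, 25 uM (its KM). NADPH-driven reaction ran 60 min at RT after 10 min compound preincubation; data scaled to 57 uM ketoconazole as 100% inhibition.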

Test [12] shares this target. Briefly: qHTS Assay for Activators of Cytochrome P450 3A4 (AID 885; active means well fitted curve in the direction sought with a large enough effect; an effect the other way counts as inactive or inconclusive; further: nearly all actives have a fitted effect of over 65% in size). The following applies: recombinant CYP3A4, Luciferin-PPXE luminescence, 60 min; series mostly up to 11.4 µM. In outline:
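Luminescent readout of luciferin formed from 25 uM Luciferin-PPXE (KM level) by 20 nM CYP3A4 in 200 mM KPO4, with 60 min NADPH-driven reaction at room temperature after 10 min compound exposure. Ketoconazole (57 uM) defined 100% inhibition.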

For test [13], the target named is Cytochrome P450 2D6 (Homo sapiens) (UniProt P10635). The test can be described thus: qHTS Assay for Inhibitors and Substrates of Cytochrome P450 2D6 (AID 891; active means well fitted curve in the direction sought with a large enough effect; an effect the other way counts as inactive or inconclusive; further: potency means the concentration at half of the fitted maximal effect; nearly all actives have a fitted effect of over 60% in size). Conditions: recombinant CYP2D6, luciferin-ME EGE luminescence; series mostly up to 11.4 µM. In outline:
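Luminescent read-out of luciferin formed by 5 nM human CYP2D6 demethylating 30 uM Luciferin-ME EGE (Km level) over 60 min at room temperature after NADPH regeneration addition. Data normalized to full inhibition by 1.43 uM quinidine.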

Test [14] has as its target Cytochrome P450 2C19 (Homo sapiens) (UniProt P33261). The test can be described thus: qHTS Assay for Inhibitors and Substrates of Cytochrome P450 2C19 (AID 899; active means well fitted curve in the direction sought with a large enough effect; an effect the other way counts as inactive or inconclusive; further: potency means the concentration at half of the fitted maximal effect; nearly all actives have a fitted effect of over 60% in size). The following applies: recombinant CYP2C19, luciferin-H EGE luminescence; series mostly up to 11.4 µM. The method in brief: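 In 50mM KPO4, the reaction held 5nM enzyme and KM-level (10uM) Luciferin-H EGE; it ran 60 min at 37C after NADPH regeneration and a 10 min compound preincubation. Luminescence values were scaled to 57uM ketoconazole as complete inhibition.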

Unmarked numbers belong to inactive results. Results filed as inconclusive are left out. The source made the active and inactive calls. Unless noted, the call rests on the fitted dose curve; in most records, active means well fitted curve in either direction with a large enough effect (not every such curve was filed as active); inconclusive means small, poorly fitted or top-dose-only effect, or another doubt; inactive means flat fitted curve, though single readings scatter.

Glucocorticoid receptor (Homo sapiens), sequence (P04150 whole entry, looked up): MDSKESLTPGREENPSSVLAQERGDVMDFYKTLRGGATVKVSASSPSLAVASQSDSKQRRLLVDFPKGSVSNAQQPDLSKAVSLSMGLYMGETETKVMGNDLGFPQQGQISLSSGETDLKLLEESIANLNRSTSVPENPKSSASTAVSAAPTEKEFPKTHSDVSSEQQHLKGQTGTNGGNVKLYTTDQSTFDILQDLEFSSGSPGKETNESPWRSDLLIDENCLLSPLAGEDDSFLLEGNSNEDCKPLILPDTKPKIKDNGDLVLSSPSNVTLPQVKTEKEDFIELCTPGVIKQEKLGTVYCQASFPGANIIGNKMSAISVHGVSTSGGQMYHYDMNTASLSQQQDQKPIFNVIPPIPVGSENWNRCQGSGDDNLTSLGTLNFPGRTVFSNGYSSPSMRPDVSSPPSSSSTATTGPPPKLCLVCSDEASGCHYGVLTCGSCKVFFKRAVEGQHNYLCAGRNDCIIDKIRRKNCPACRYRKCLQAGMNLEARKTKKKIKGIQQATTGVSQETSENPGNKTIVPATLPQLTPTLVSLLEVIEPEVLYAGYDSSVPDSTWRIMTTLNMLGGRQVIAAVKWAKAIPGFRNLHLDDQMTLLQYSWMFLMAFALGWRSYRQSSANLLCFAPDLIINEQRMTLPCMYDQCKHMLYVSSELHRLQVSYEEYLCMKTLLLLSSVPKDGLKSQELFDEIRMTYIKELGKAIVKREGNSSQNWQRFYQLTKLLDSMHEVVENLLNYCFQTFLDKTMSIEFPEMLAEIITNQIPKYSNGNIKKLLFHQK
3',5'-cyclic-AMP phosphodiesterase 4B (Homo sapiens), sequence (Q07343 whole entry, looked up): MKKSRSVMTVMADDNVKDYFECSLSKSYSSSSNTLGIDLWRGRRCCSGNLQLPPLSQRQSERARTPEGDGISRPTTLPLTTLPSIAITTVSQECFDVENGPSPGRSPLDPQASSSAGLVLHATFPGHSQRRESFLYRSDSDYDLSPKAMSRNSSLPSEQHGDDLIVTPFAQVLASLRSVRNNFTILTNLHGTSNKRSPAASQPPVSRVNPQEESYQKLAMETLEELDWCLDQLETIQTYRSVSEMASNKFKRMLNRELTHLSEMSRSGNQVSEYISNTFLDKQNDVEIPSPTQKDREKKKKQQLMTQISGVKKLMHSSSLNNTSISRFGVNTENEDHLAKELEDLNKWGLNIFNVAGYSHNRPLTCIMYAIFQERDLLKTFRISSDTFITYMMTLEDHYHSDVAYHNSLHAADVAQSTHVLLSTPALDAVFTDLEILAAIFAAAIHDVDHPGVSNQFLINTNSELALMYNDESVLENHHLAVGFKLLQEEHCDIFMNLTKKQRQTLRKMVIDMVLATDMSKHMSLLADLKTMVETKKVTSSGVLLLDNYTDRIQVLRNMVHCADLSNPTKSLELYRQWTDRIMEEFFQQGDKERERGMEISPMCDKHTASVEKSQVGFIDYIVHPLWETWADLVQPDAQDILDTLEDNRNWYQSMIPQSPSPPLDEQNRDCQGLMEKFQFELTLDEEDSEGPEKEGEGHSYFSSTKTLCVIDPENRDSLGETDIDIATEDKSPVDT
Cytochrome P450 3A4 (Homo sapiens), sequence (P08684 whole entry, looked up): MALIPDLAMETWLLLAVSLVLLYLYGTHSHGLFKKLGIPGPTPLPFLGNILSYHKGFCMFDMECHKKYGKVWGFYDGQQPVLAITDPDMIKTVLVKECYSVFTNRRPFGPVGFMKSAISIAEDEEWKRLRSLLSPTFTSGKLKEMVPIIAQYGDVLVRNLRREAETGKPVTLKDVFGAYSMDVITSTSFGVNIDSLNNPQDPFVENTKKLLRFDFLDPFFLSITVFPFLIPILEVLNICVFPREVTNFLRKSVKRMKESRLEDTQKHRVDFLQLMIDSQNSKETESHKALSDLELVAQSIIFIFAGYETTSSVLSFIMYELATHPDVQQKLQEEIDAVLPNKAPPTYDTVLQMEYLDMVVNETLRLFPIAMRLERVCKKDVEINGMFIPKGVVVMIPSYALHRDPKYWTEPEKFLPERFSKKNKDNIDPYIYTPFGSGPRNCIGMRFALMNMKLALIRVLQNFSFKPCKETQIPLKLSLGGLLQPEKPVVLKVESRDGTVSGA
Cytochrome P450 1A2 (Homo sapiens), sequence (P05177 whole entry, looked up): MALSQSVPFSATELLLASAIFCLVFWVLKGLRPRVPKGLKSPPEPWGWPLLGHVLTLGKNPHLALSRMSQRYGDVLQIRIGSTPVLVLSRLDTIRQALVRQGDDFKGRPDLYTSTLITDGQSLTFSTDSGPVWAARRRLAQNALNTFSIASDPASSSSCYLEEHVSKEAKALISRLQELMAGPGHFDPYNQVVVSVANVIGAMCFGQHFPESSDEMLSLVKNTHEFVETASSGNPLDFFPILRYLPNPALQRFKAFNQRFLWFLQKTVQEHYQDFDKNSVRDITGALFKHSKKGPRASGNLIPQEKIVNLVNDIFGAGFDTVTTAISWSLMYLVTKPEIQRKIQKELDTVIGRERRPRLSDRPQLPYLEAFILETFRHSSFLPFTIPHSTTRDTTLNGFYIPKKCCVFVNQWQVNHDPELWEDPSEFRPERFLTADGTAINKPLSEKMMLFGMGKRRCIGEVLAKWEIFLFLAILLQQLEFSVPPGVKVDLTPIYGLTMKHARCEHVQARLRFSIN
Lysosomal acid glucosylceramidase (Homo sapiens), sequence (P04062 whole entry, looked up): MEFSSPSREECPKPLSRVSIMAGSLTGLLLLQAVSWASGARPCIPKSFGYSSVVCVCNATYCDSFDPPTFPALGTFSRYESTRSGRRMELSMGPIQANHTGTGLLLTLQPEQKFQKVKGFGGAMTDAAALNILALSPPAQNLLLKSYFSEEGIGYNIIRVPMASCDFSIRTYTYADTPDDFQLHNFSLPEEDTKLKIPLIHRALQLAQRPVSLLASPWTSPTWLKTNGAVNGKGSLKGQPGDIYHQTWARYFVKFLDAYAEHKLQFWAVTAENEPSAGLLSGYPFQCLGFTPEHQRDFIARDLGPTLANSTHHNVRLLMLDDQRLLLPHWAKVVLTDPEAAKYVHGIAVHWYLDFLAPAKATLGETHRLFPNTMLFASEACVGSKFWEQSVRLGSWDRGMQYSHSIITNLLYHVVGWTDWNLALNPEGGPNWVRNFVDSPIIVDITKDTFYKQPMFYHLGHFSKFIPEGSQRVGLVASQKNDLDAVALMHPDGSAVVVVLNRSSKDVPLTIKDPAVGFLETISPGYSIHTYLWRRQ
Cytochrome P450 2C19 (Homo sapiens), sequence (P33261 whole entry, looked up): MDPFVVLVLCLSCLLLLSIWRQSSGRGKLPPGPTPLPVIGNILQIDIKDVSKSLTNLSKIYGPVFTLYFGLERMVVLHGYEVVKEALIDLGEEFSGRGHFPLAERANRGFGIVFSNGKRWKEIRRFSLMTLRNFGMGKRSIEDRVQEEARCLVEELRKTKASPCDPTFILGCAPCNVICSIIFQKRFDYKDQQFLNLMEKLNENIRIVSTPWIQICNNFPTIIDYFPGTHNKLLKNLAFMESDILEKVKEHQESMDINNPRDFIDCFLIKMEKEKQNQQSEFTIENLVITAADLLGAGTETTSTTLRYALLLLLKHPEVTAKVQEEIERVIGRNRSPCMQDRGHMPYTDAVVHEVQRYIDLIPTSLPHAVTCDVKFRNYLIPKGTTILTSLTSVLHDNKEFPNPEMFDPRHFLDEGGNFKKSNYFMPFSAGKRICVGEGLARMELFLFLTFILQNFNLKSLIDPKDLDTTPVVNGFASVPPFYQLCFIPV
Cytochrome P450 2D6 (Homo sapiens), sequence (P10635 whole entry, looked up): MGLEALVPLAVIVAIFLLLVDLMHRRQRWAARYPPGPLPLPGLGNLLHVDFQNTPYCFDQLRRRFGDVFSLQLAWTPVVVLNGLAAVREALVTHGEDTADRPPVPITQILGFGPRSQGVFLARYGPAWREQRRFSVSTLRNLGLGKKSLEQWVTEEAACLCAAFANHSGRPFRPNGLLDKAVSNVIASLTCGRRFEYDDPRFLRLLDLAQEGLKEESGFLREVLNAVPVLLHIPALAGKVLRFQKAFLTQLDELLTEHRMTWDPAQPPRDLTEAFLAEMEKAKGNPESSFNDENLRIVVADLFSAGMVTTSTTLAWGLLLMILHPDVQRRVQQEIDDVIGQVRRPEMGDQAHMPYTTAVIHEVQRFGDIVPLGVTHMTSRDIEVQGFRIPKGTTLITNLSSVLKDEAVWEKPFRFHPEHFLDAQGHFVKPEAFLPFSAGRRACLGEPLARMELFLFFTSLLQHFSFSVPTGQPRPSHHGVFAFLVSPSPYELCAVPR

Consider `C[C@@]1(C(=O)O)CCC[C@@H]1C(=O)O`, for which the Potency is greater than 11.4 µM in [1], greater than 46 µM in test [6] and greater than 9.22 µM in test [7]. In addition, the activity change, negative = inhibition was 8.46% in test [2], -9.8% [at 2.29 µM] in test [3] and 5.02% in test [4]. Also, the activity, negative = inhibition in test [5] was 2.41%. Also, the Potency result in [8] is “inactive”. In addition, in test [9], the activation is 4.07%.

Consider `CN(CC(=O)O)Cc1c[nH]c2ccccc12`, for which the Potency in [1] is greater than 11.4 µM; in test [6], greater than 46 µM; in test [7] it was greater than 9.22 µM. The activity change, negative = inhibition was -2.9% in test [2] and -8.48% in test [4]. Further, the Potency entry in test [3] and in [10] was “inactive” each time. Also, in test [5], the activity, negative = inhibition was -5.98%.

As for `CSC1(SC2=NCCN2)SC2(NCCN2)S1`, the Potency in test [1] is greater than 11.4 µM; in test [3] it was 0.398 µM (active); in test [6] it was greater than 46 µM; in test [7] it was greater than 9.22 µM; in test [11] it was 1.26 µM (active); in test [13], 3.98 µM (active). Further, the Potency in [14] is 1.58 µM (active). In addition, the figures for the activity change, negative = inhibition in [2] and in test [4] were -0.329% and -0.372%, respectively. Also, the activity, negative = inhibition in test [5] was 5.32%. For the same molecule, the Potency result in test [8] and in test [12] was “inactive” each time.

For the molecule `CN[C@@H]1NC(=O)c2ccccc2N1Cc1ccc(F)cc1`, the Potency in test [1] is greater than 11.4 µM; in test [6], greater than 46 µM; in [7] it was greater than 9.22 µM. Besides, the activity change, negative = inhibition is 4.91% in test [2], -7.6% [at 2.29 µM] in test [3] and 7.06% in test [4]. The activity, negative = inhibition in test [5] is 4.09%. Moreover, the Potency entry in test [8] and in test [10] was “inactive” in each case. Also, the activation in [9] is -6.12%.

On to `COc1ccc(-n2c(=O)c(C)nc3cnc(Oc4cccc(Cl)c4)nc32)cc1`, for which the Potency was greater than 11.4 µM in test [1], 7.94 µM (active) in [3], greater than 9.22 µM in test [6] and greater than 46 µM in test [7]. The activity change, negative = inhibition in [2] was -20.7%; in test [4] it was -1.69%. In [5], the activity, negative = inhibition is -10.9%. Further, the Potency result in [8] and in test [12] was “inactive” throughout.

For `N=C(N)SCCSC(=N)N`, the Potency in test [1] was greater than 11.4 µM; in test [3], 2 µM (active); in [6], greater than 46 µM; in test [7], greater than 9.22 µM. The activity change, negative = inhibition in test [2] is 5.54%; in [4], -2.2%. Besides, the activity, negative = inhibition in test [5] is 12.3%. Also, the Potency entry in test [8] and in test [10] was “inactive” throughout. In addition, the activation in test [9] was -2.21%.

As to `OCCCSCCO`, the Potency in test [1] is greater than 11.4 µM; in [6], greater than 46 µM; in test [7], greater than 9.22 µM. Also, the activity change, negative = inhibition is 5.52% in [2], -19.1% [at 2.29 µM] in test [3] and 7.44% in test [4]. For the same molecule, the activity, negative = inhibition in [5] was -0.432%. The Potency result in test [8] and in test [10] was “inactive” throughout. In test [9], the activation was 7.65%.
